40 molecules from PubChem BioAssay (NCATS) can be followed below.

Records with an inconclusive call do not appear. Unmarked numbers belong to inactive results. Calls of active or inactive are those of the source. Calls follow the shape of the dose curve; as a rule, active = well fitted curve in the direction sought with a large enough effect; inconclusive = small, poorly fitted or top-dose-only effect, or another doubt; inactive = no such curve, though single readings can be large; an effect the other way counts as inactive or inconclusive.

Chain of Rap guanine nucleotide exchange factor 3 (Homo sapiens) (O95398 whole entry, looked up): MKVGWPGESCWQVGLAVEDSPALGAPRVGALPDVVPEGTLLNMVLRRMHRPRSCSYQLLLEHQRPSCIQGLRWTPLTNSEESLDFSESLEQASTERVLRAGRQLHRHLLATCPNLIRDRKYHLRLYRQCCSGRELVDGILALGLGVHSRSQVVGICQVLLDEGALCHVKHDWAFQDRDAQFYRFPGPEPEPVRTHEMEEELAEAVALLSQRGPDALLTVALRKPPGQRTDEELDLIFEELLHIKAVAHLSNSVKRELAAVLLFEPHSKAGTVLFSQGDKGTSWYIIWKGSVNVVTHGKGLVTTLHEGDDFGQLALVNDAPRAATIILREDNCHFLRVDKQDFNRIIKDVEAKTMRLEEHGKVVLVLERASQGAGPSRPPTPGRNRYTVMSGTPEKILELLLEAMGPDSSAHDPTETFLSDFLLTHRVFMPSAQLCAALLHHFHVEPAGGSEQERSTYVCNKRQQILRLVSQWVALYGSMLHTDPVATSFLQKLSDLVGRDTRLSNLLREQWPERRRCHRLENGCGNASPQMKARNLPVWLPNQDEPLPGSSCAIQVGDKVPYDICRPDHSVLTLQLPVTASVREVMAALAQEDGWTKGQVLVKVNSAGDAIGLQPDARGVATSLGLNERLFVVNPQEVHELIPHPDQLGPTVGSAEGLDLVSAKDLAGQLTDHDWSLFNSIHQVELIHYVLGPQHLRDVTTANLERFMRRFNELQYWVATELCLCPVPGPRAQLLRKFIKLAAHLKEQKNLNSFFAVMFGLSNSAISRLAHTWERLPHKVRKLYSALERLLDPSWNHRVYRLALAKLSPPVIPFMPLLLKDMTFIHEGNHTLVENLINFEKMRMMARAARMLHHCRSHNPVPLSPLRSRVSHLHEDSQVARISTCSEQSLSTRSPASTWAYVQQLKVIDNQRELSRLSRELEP

The first assay concerns the target Rap guanine nucleotide exchange factor 3 (Homo sapiens) (UniProt O95398). As to the kind of experiment: Confirmatory qHTS for antagonist of cAMP-regulated guanine nucleotide exchange factor 3 (EPAC1) (AID 1645880). Also: nearly all actives have a fitted effect of over 55% in size. Also: potency is read from the fitted curve at half-maximal effect.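 As to activity, negative = inhibition: plate controls were DMSO only for no effect and full effect of the ATA control for full effect.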 The following applies: EPAC1 Rap1B-BODIPY-GDP exchange, fluorescence; activity, negative = inhibition: at 115 µM (top of the series). The method, boiled down: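 Nucleotide exchange uses 100 nM EPAC1, 250 nM RAP1B-BODIPY-GDP and 50 uM GDP, with compounds in a concentration-titration series. After 5 min at room temperature, fluorescence (480 nm ex/540 nm em) is read every 5 min for 30 min. Data are normalized to control ATA and DMSO.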
Background: Quantitative high-throughput screening tests each substance at several concentrations.
Consider `O=C(O)c1ccc(COc2ccccc2/C=C2/NC(=O)N(c3cccc(Cl)c3)C2=O)cc1`, for which the Potency was 37.9 µM (active).
Turning to `Cc1cccc(N2CCCC2=Nc2ccc(Br)cc2C#N)c1`, the “activity, negative = inhibition” value is -21.1%.
Take `CC1CCN(C2(O)C(=O)Nc3ccc(Br)cc32)CC1` (stereo unspecified): the “activity, negative = inhibition” value was -25.2%.
Take `O=C1OC(c2ccccc2)(c2ccccc2)c2ccccc21`: the “activity, negative = inhibition” value is -14.4%.
In the case of `CCCCN1C(=O)/C(=C/C=C2/CC(C)(C)CN2C)SC1=S`, the “activity, negative = inhibition” value is 9.26%.
Consider `C[n+]1ccc(/C=C/c2c[nH]c3ccccc23)cc1`, for which the “activity, negative = inhibition” value is 25.8%.
`O=[N+]([O-])c1c(Nc2ccccn2)cc(Cl)c2nonc12`: the “activity, negative = inhibition” value was 54.2%.
As to `COc1cc2c3nnc(-c4ccc(F)cc4)c-3cn(Cc3cccc(C)c3)c2cc1OC`, the “activity, negative = inhibition” value was 30.2%.
On the same count and under the same terms, under `COc1cccc(Nc2nnc(-c3cc4ccc(O)cc4oc3=O)s2)c1` stands -29.5%.
For `CCOc1ccc(S(=O)(=O)Nc2cc(SCC(=O)O)c(O)c3ccccc23)cc1`, the Potency was 67.5 µM (active).
Consider `CN1CC=C2C(C#N)=C(N)C(C#N)(C#N)[C@H](c3cccc(Cl)c3)C2C1` (stereo partly specified), for which the “activity, negative = inhibition” value was -17.3%.

A further assay has the same target. As to the kind of experiment: Confirmatory qHTS for agonist of cAMP-regulated guanine nucleotide exchange factor 3 (EPAC1) (AID 1645881).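 Also: EPAC1 catalysed release of BODIPY-GDP from Rap1B seen as fluorescence loss; 100% = effect of cAMP agonist control; nearly all actives have a fitted effect of over 75% in size.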 The following applies: EPAC1 Rap1B BODIPY-GDP exchange fluorescence; series mostly up to 154 µM; activation: at the top concentration.
Regarding `c1ccc(C(c2cccs2)c2c[nH]c3ccccc23)cc1` (stereo unspecified), the “activation” value was 17.1%.
With `FC(F)(F)c1ccc(CSc2nccn2-c2ccccc2)cc1`, the “activation” value was 11.3%.
`Cc1ccccc1NS(=O)(=O)c1ccc2c3c(cccc13)C(=O)N2C`: the “activation” value is 21.6%.
`O=C(CSc1nnc(-c2ccco2)c(-c2ccco2)n1)c1ccccc1`: the “activation” value is 12.3%.
The same measure, in the same setting: under `CN(C)C(CNC(=O)c1cc(-c2ccco2)nc2ccccc12)c1ccccc1` (stereo unspecified) stands 8.11%; under `CCCCNC(=O)C[C@@H]1C[C@@]2(C(=O)OC)CCCCC=C2N(Cc2cccc3ccccc23)C1=O`, 6.66%; under `Cc1onc(-c2ccccc2Cl)c1C(=O)OCc1cnc(Cl)s1`, 25.5%.
Same read-out and setting: under `CCCCC[C@H](C)N1C[C@@H](COCc2ccccc2)Oc2cc(N3CCC[C@H]3C(N)=O)ccc2S1(=O)=O` stands -10.9%; under `CC1CC(C)CN(C(=S)SCc2nc(N)nc(Nc3ccccc3)n2)C1` (stereo unspecified), 12.9%; under `Cc1ccc(C)c(NC(=O)CN(C)C(=O)c2ccccc2Cc2ccccc2)c1`, 1.95%.
With `O=C1C(O)=C(O)C(=O)c2ccccc21`, the “activation” value was 9.45%.
As for `COc1ccc(OCCC(=O)OCC(=O)Nc2ccc(S(=O)(=O)N3CCOCC3)cc2)cc1`, the “activation” value was 6.52%.
Turning to `COC(=O)[C@H](Cc1ccccc1)NC(=O)c1ccc2ccccc2n1`, the “activation” value was 21.4%.
Consider `Cn1cc([C@]2(O)C(=O)Nc3ccc(Br)cc32)c2ccccc21`, for which the “activation” value is 15.6%.
On to `c1ccc(-c2onc(-c3ccco3)c2-c2ccc3c(c2)OCO3)cc1`, for which the “activation” value is 2.67%.
With `CN(c1ccccc1)c1nc(N)c([N+](=O)[O-])c(N2CCCCC2)n1`, the “activation” value is 21.2%.
With `c1ccc(-c2onc(-c3ccco3)c2-c2ccc3[nH]ccc3c2)cc1`, the “activation” value was 16.4%.
On to `CC[N+](C)(C)c1ccc(/C=C/c2ccnc3ccccc23)cc1`, for which the “activation” value was -0.683%.
For `N#CC(c1ccccc1)C(CC(=NO)c1ccccc1)c1ccccc1` (stereo unspecified), the “activation” value is -5.43%.
As to `CCOc1cc(/C=N/Nc2ccc(C(=O)O)cc2)ccc1OC(=O)c1ccccc1C`, the “activation” value was 14.1%.
Turning to `CCc1ccc(-c2cc(C)no2)cc1S(=O)(=O)N1CCC(C)CC1`, the “activation” value is 2.98%.
As to `CCN(CC)CC#CC(OC)(c1ccccc1)c1ccccc1`, the “activation” value was -1.71%.
In the case of `CCOc1cc(S(=O)(=O)Nc2ccccc2CC)ccc1Cl`, the “activation” value was 5.37%.
Consider `Cc1ccc(Nc2nc3nonc3[nH]c2=O)cc1Cl`, for which the “activation” value is 5.5%.
On the same count and under the same terms, the figure for `Cc1ccc(-c2cc(C(=O)Nc3ccncc3)c3ccccc3n2)cc1` is 28.4%; for `CN(CC(=O)Nc1ccc(Cl)c(C(F)(F)F)c1)CC(=O)NC1CCCCC1` it is 3.04%.
On to `Cc1ccc(N=C2NC(=O)/C(=C/C=C/c3ccco3)S2)cc1`, for which the “activation” value is 10.7%.
As to `O=C(CCN1C(=O)/C(=C/c2ccc3c(c2)OCO3)SC1=S)Nc1ccc(C(=O)O)cc1`, the “activation” value was 19.1%.
Take `CC(C)C[C@@H](COc1ccccc1)N1CCN(CCc2ccccc2)CCC1=O`: the “activation” value is -4.97%.

A further assay deals with Rap guanine nucleotide exchange factor 4 (Homo sapiens) (UniProt Q8WZA2). As to the kind of experiment: Confirmatory qHTS for agonist of cAMP-regulated guanine nucleotide exchange factor 4 (EPAC2) (AID 1645884).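 Also: nucleotide exchange releases bodipy-GDP from Rap1 and this lowers its fluorescence; % is scaled to controls: 0 for no effect and ±100 for the full control effect; nearly all actives have a fitted effect of over 65% in size.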 To be noted: EPAC2 GEF activity, Rap1B-BODIPY-GDP fluorescence; series mostly up to 154 µM; activation: at the top concentration.
Chain of Rap guanine nucleotide exchange factor 4 (Homo sapiens) (Q8WZA2 whole entry, looked up): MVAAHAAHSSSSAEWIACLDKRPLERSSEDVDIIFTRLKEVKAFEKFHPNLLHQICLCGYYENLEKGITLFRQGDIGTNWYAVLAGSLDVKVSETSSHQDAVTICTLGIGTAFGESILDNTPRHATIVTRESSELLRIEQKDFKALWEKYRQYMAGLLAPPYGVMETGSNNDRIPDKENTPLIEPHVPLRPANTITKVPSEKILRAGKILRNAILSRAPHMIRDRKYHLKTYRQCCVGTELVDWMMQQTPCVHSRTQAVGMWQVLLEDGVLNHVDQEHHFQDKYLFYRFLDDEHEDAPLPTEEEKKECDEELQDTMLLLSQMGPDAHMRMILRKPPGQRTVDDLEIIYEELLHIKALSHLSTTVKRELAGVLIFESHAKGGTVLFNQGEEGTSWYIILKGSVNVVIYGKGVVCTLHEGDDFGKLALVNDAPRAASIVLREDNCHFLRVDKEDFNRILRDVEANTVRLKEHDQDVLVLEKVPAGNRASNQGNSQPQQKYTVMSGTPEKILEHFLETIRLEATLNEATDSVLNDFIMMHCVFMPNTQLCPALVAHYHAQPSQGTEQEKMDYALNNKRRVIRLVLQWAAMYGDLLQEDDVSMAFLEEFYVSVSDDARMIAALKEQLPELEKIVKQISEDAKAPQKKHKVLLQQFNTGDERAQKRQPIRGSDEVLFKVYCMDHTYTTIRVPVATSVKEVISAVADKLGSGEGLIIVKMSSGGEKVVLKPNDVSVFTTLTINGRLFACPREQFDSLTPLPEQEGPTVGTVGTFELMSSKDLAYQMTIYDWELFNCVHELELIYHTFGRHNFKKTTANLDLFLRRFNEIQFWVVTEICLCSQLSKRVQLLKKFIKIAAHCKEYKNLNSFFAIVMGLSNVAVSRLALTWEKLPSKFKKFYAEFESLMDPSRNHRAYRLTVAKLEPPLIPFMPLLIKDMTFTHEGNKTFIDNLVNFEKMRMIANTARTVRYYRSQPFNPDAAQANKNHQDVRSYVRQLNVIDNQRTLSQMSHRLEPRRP
With `Cc1ccccc1NS(=O)(=O)c1ccc2c3c(cccc13)C(=O)N2C`, the “activation” value is 9.14%.
On to `O=C(CSc1nnc(-c2ccco2)c(-c2ccco2)n1)c1ccccc1`, for which the “activation” value was 0.693%.
Turning to `CN(C)C(CNC(=O)c1cc(-c2ccco2)nc2ccccc12)c1ccccc1` (stereo unspecified), the activation is 5.95% [at 17.1 µM, percent relative to cAMP agonist control].
`CCCCNC(=O)C[C@@H]1C[C@@]2(C(=O)OC)CCCCC=C2N(Cc2cccc3ccccc23)C1=O`: the “activation” value was 2.06%.
On to `CCCCC[C@H](C)N1C[C@@H](COCc2ccccc2)Oc2cc(N3CCC[C@H]3C(N)=O)ccc2S1(=O)=O`, for which the “activation” value is -36.4%.
For the molecule `CC1CC(C)CN(C(=S)SCc2nc(N)nc(Nc3ccccc3)n2)C1` (stereo unspecified), the “activation” value is 13.5%.
Consider `Cc1ccc(C)c(NC(=O)CN(C)C(=O)c2ccccc2Cc2ccccc2)c1`, for which the “activation” value is -2.52%.
Regarding `O=C1C(O)=C(O)C(=O)c2ccccc21`, the “activation” value was 1.27%.
Take `COc1ccc(OCCC(=O)OCC(=O)Nc2ccc(S(=O)(=O)N3CCOCC3)cc2)cc1`: the activation is 0% [at 17.1 µM, percent relative to cAMP agonist control].
Consider `COC(=O)[C@H](Cc1ccccc1)NC(=O)c1ccc2ccccc2n1`, for which the activation is 3.75% [at 17.1 µM, percent relative to cAMP agonist control].
In the case of `Cn1cc([C@]2(O)C(=O)Nc3ccc(Br)cc32)c2ccccc21`, the “activation” value was 0%.
Consider `c1ccc(-c2onc(-c3ccco3)c2-c2ccc3c(c2)OCO3)cc1`, for which the “activation” value was 4.05%.
Regarding `CN(c1ccccc1)c1nc(N)c([N+](=O)[O-])c(N2CCCCC2)n1`, the “activation” value is 4.82%.
Take `c1ccc(-c2onc(-c3ccco3)c2-c2ccc3[nH]ccc3c2)cc1`: the “activation” value is 16.6%.
Consider `CC[N+](C)(C)c1ccc(/C=C/c2ccnc3ccccc23)cc1`, for which the “activation” value was 13.6%.
Same read-out and setting: under `N#CC(c1ccccc1)C(CC(=NO)c1ccccc1)c1ccccc1` (stereo unspecified) stands -0.114%; under `CCOc1cc(/C=N/Nc2ccc(C(=O)O)cc2)ccc1OC(=O)c1ccccc1C`, -3.63%.
Turning to `CCc1ccc(-c2cc(C)no2)cc1S(=O)(=O)N1CCC(C)CC1`, the “activation” value is 2.15%.
On to `CCN(CC)CC#CC(OC)(c1ccccc1)c1ccccc1`, for which the “activation” value was 0.613%.
Take `CCOc1cc(S(=O)(=O)Nc2ccccc2CC)ccc1Cl`: the activation is 8.65% [at 17.1 µM, percent relative to cAMP agonist control].
Consider `Cc1ccc(Nc2nc3nonc3[nH]c2=O)cc1Cl`, for which the “activation” value was 3.99%.
With `Cc1ccc(-c2cc(C(=O)Nc3ccncc3)c3ccccc3n2)cc1`, the “activation” value was 5.16%.
As to `CN(CC(=O)Nc1ccc(Cl)c(C(F)(F)F)c1)CC(=O)NC1CCCCC1`, the “activation” value was 2.72%.
On the same count and under the same terms, under `Cc1ccc(N=C2NC(=O)/C(=C/C=C/c3ccco3)S2)cc1` stands 4.55%; under `O=C(CCN1C(=O)/C(=C/c2ccc3c(c2)OCO3)SC1=S)Nc1ccc(C(=O)O)cc1`, 0%; under `CC(C)C[C@@H](COc1ccccc1)N1CCN(CCc2ccccc2)CCC1=O`, -1.16%.
